Reference: PubChem BioAssay (NCATS)
Activity calls are given as the source filed them. Calls come from the whole dose curve; as a rule, active = well fitted curve in the direction sought with a large enough effect; inconclusive = small, poorly fitted or top-dose-only effect, or another doubt; inactive = no such curve, though single readings can be large or run the other way.

Assay: Cellular Toxicity (caspase-3) BJ (AID 658)
Conditions: BJ fibroblasts, luminescence, normalized: DMSO 0%, staurosporine 100%; series mostly up to 91.7 µM; caspase-3 activation: at the top concentration
Description: NIH Chemical Genomics Center [NCGC]
NIH Molecular Libraries Screening Centers Network [MLSCN]
National Institutes of Environmental Health Sciences [NIEHS]
National Toxicology Program [NTP]
We have developed a 1536-well cell-based assay for quantitative high throughput screening (qHTS) against a number of cell lines to determine in vitro caspase 3/7 activity of small molecules. This particular assay uses BJ cell line which is derived from normal human foreskin fibroblast.
NCGC Assay Protocol Summary:
The Caspase-Glo 3/7 assay (Promega) is a homogeneous method to measure caspase-3 and caspase-7 activities in cultured cells. The quantitation of caspase 3/7 activity is based on the cleavage of a peptide-aminoluciferin substrate. After caspase cleaves the substrate the free aminoluciferin is liberated and serves as the substrate of luciferase, which generates the light. The luminescent signal is proportional to amount of caspase 3/7 activity present.
Using the Caspase-Glo 3/7 assay, the amount of caspase 3/7 activity was measured in the BJ cell line with complete culture medium following compound treatment for 16 hours. The assay was performed in opaque white 1536-well plates. In the screen, staurosporine and tamoxifen were used as positive controls. Library compounds were measured for their ability to cause the activation of caspase 3/7 in the cell line, as reflected by an increase in luminescence signal, in a concentration-dependent manner. Data were normalized to the controls for basal activity (DMSO only) and 100% stimulation (10 uM staurosporine). AC50 values were determined from concentration-response data modeled with the standard Hill equation.
qHTS protocol for caspase 3/7 assay in the BJ cells
[Step] [Parameter] [Value] [Description]
1. Reagent; 5 uL; 1000 the BJ cells/well
2. Time; 5 hr; 37 °C incubation
4. Controls; 23 nL; Tamoxifen 0.23 uM to 100 uM & staurosporine 1.4 pM to 100 uM
5. Time; 16 hr; 37 °C incubation
6. Reagent; 5 uL; Caspase-Glo 3/7 reagent
7. Time; 1 hr; Room Temperature
8. Detection; Luminescence; Viewlux plate reader
Keywords: caspase 3/7, apoptosis, the BJ cell line, luminescence, NTPHTS, NTPHTS_NCGC, NIEHS, EPA, DSSTox, MLSMR, MLSCN, NIH Roadmap, qHTS, NCGC
In the case of C[C@]12CC[C@H]3[C@@H](CCC4=CC(=O)CC[C@@]43C)[C@@H]1CC[C@@H]2O, the “caspase-3 activation” value is reported as -1.42% (inactive). In the case of ClC(Cl)(Cl)c1ccccc1, the outcome is reported as “inactive”. For Clc1nc(Cl)nc(Cl)n1, the “caspase-3 activation” value was 0.874% (inactive). For C=CC(=C)C, the “caspase-3 activation” value was -0.805% (inactive). For O=C(Cl)C(Cl)(Cl)Cl, the “caspase-3 activation” value was 0.928% (inactive). In the case of Cc1ccc(O)c(C)c1, the “caspase-3 activation” value is reported as 1.37% (inactive). With Cc1ccc2ccccc2c1 the “caspase-3 activation” value was -1.45% (inactive). For CC(C)(c1ccccc1)c1ccc(O)cc1, the “caspase-3 activation” value was -0.388% (inactive). For CNC(=O)O/N=C/C(C)(C)SC, the “caspase-3 activation” value was -0.0512% (inactive). With c1ccc(-c2ccccc2)cc1 the “caspase-3 activation” value was 0.289% (inactive). For COC1=CC(=O)O[C@@H](/C=C/c2ccc3c(c2)OCO3)C1, the “caspase-3 activation” value was -9.56% (inactive). For O=[N+]([O-])c1cccc2ccccc12, the “caspase-3 activation” value was 3.37% (inactive). For COc1ccc(N)cc1, the outcome was “inactive”. With CCCCCCCC(=O)Cl the “caspase-3 activation” value was -0.433% (inactive). With Nc1ccccc1Cl the “caspase-3 activation” value was -2.68% (inactive). For C=CC1CC=CCC1 (stereo not given), the “caspase-3 activation” value was 1.08% (inactive). With COP(=S)(OC)Oc1ccc([N+](=O)[O-])cc1 the “caspase-3 activation” value was -0.795% (inactive). With Clc1ccc2ccccc2c1 the “caspase-3 activation” value was 0.00565% (inactive). In the case of CCC[CH2][Sn]([Cl])([Cl])[Cl], the “caspase-3 activation” value is reported as 1.99% (inactive). In the case of CC(C)(C)OO, the outcome is reported as “inactive”. With COC1=CC(=O)OC(CCc2ccccc2)C1 (stereo not given) the “caspase-3 activation” value was -3.07% (inactive). With CCSC(=O)Cl the “caspase-3 activation” value was 0.0999% (inactive). In the case of BrCCBr, the “caspase-3 activation” value is reported as -1.11% (inactive). With CCc1cccc(CC)c1N(COC)C(=O)CCl the “caspase-3 activation” value was 1.16% (inactive). For C1CCC2CCCCC2C1 (stereo not given), the “caspase-3 activation” value was -0.184% (inactive). For Nc1c(Cl)c(Cl)nc(C(=O)O)c1Cl, the “caspase-3 activation” value was 0.29% (inactive). With CCOc1ccc(N)cc1 the “caspase-3 activation” value was -0.362% (inactive). With O=NN(CCO)CCO the “caspase-3 activation” value was 2.49% (inactive). In the case of ClC(Cl)=C(Cl)C(Cl)=C(Cl)Cl, the “caspase-3 activation” value is reported as -1.06% (inactive). In the case of CN=C=S, the “caspase-3 activation” value is reported as -0.0298% (inactive). With ClCBr the “caspase-3 activation” value was 1.94% (inactive). With OCC(Br)CBr (stereo not given) the “caspase-3 activation” value was -0.0765% (inactive). For Cc1ccc([N+](=O)[O-])cc1C, the “caspase-3 activation” value was 0.262% (inactive). With C/C=C/c1ccc2c(c1)OCO2 the “caspase-3 activation” value was -0.185% (inactive). With C=CCOC(C)=O the “caspase-3 activation” value was -1.47% (inactive). For CCCCCCCCCc1ccc(O)cc1, the “caspase-3 activation” value was 8.83% (inactive). For O=C=NC1CCCCC1, the outcome was “inactive”. For NC(=S)Nc1ccccc1, the outcome was “inactive”. For O=C(O)COc1ccc(Cl)cc1Cl, the outcome was “inactive”. For Cc1cccc([N+](=O)[O-])c1, the “caspase-3 activation” value was -0.242% (inactive).
